# Compound activity deposited in PubChem BioAssay by National Center for Advancing Translational Sciences (NCATS).
# This is a sample that favours compounds with a hit; in the whole collection about 2.1% have one here.
# TDP-43 yeast inh – rescues yeast growth from TDP-43 toxicity. TDP-43 expressing yeast growth rescue, BacTiter-Glo, 24 h. Potency, µM (doses to about 46.1 µM), usual class: activators. 1.8% of 410,000 active; also: nearly all actives have a fitted effect of over 50% in size
#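 Luminescence from BacTiter-Glo reports growth of TDP-43-expressing yeast after 24 hr at 30 deg C with compound. Cells were raffinose-pregrown to mid-log, then seeded in galactose medium at OD600=0.02.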
# Abeta rescue – A-beta toxicity reversal in yeast. yeast expressing A-beta42, growth rescue, OD600, 48 h; response scale: 0% DMSO, 100% iron-clioquinol control. Potency, µM (doses to about 46.1 µM), actives largely listed as activators. 0.063% of 410,000 active; also: nearly all actives have a fitted effect of over 55% in size
#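 Growth rescue measured by 600 nm absorbance after 48 h yeast culture at 30 C with compound. Values normalized between DMSO and an equimolar ferric chloride plus clioquinol control.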
# FUS yeast rescue – suppressors of FUS proteinopathy in yeast; S. cerevisiae FUS-expressing, growth rescue, OD600, 24 h; Potency, µM (series often up to 76.6 µM), hits mostly activators; 0.24% of 390,000 active; also: nearly all actives have a fitted effect of over 55% in size
#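 Compound concentration series was pinned onto galactose-induced FUS-expressing yeast seeded at OD 0.005. Plates sat 24hr at 30C; absorbance at 600 nm gave growth. DMSO served as background control.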
# aSyn rescue – alpha-synuclein toxicity inhibition in yeast | Yeast expressing alpha-synuclein, growth rescue, BacTiter-Glo, 24 h | Potency, µM (series often up to 46.1 µM), most hits filed as activators | 0.14% of 370,000 active | AID 652106; also: nearly all actives have a fitted effect of over 65% in size
#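 Screening used galactose-induced yeast with toxic alpha-synuclein levels, exposed to compound for 24 hr at 30 deg C. Cell growth, read with BacTiter-Glo luminescence, gave the measured signal.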
# A number is an active result; i = inactive; ? = inconclusive; nt = no result given; [ ] = dose if it differs, or a comment. Calls follow the shape of the dose curve; as a rule, active = well fitted curve in the direction sought with a large enough effect; inconclusive = small, poorly fitted or top-dose-only effect, or another doubt; inactive = no such curve, though single readings can be large; an effect the other way counts as inactive or inconclusive.
SMILES,TDP-43 yeast inh,Abeta rescue,FUS yeast rescue,aSyn rescue
O=C(COC(=O)/C=C/c1ccccc1)NC1CC1,i,i,i,i
Cc1ccc(N2C(=O)[C@@H]3CSC(c4ccc(Cl)cc4)N3C2=O)cc1 (some centres not stated),25µM,i,i,nt
Clc1cccc(Cc2c(-c3ccccc3)nc3c4ccccc4ccn23)c1,11µM,i,i,?
COc1cccc(-c2ncc3ccccc3c2COC(=O)c2cccs2)c1,35µM,i,i,i
OC(c1ccccc1)c1nc(-c2ccccc2)cs1 (configuration not stated),i,i,i,i
Cc1ccc(-c2ccc(CCC(=O)O)n2NC(N)=S)cc1,i,i,i,i
C#CCN1CC(N(C)CCO)CS1(=O)=O (configuration not stated),nt,nt,i,nt
Cc1nnc(SCc2ccc(F)cc2)s1,i,i,i,i
O=C(NCCc1ccc2c(c1)OCO2)c1cc(-c2ccccc2)c(N2CCOCC2)s1,nt,nt,i,nt
COc1ccc(C(=O)O/N=C2\C(=O)N(C)c3ccccc32)cc1,3.98µM,nt,i,5.62µM
COc1ccc2ccccc2c1C(=O)/C=C\c1ccoc1,11µM,i,i,?
c1csc(-c2nn3cnnc3c3ccccc23)c1,22.4µM,i,i,i
CCCc1cnc2c(c1SCC(=O)N1CCC(C)CC1)c(=O)n(C)c(=O)n2C,?,i,i,nt
CC(C)C(=O)Nc1ccc(N2CCN(C(=O)c3cccs3)CC2)cc1,i,i,i,i
O=C(CCl)N(c1ccccc1)c1ccccc1,17.8µM,i,i,i
O=C(O)CN1C(=O)/C(=C\c2cccc(OCc3ccc(F)cc3)c2)SC1=S,i,5µM,i,i
COC(=O)C[C@H]1CC[C@H]2[C@H](COc3ccc(NS(=O)(=O)c4cccc(OC)c4)cc3C(=O)N2C)O1,nt,nt,i,nt
CCOc1ccccc1NC(=O)CSc1nccn1-c1cccc(C)c1,17.8µM,i,i,i
COc1ccccc1N1CCN(C(=O)c2cc3c(s2)CCCCC3)CC1,22µM,i,i,i
COC(=O)C1CN(Cc2cn(CCOC(C)=O)nn2)CCS(=O)(=O)N1Cc1ccccc1 (configuration not stated),nt,nt,i,nt
Nc1ccc2nc(SCc3ccccc3F)sc2c1,13µM,i,i,i
O=[N+]([O-])c1cccc(C(=S)N2CCN(c3ccccc3F)CC2)c1,?,i,i,i
CCOC(=O)c1ccc(NC(=O)c2nc[nH]c2C(=O)NCCCCCNC(=O)OC(C)(C)C)cc1,i,i,?,i
COc1ccc(-c2cc(C(=O)N3CCN(c4ccccc4)CC3)no2)cc1,11.2µM,i,i,i
O/N=C/c1ccnc(SCc2ccc(Cl)cc2)n1,10µM,i,i,i
SMILES,TDP-43 yeast inh,Abeta rescue,FUS yeast rescue,aSyn rescue
CC(=O)/C=C1\OCc2ccccc21,i,i,i,i
CC(=O)Nc1cccc(OCCCOc2cccc([N+](=O)[O-])c2)c1,12.6µM,i,nt,i
COc1ccc(CCNC(=O)c2oc3ccccc3c2C)cc1,i,i,i,i
CCc1ccc(NC(=O)CCn2c(=O)c3cccn3c3ccccc32)cc1,13µM,i,?,i
CCCCCN1CCCCC(NC(=O)c2ccc(C)cc2)C1=O (configuration not stated),nt,nt,i,nt
O=c1c(-c2cc3ccccc3[nH]2)nc2ccccc2n1C(CCc1ccccc1)c1nc2ccccc2[nH]1 (configuration not stated),?,?,?,i
O=C(CC1C(=O)OCCN1Cc1ccccc1)Nc1ccc(F)cc1 (configuration not stated),13µM,i,i,nt
Cc1c(Cl)cccc1N1CC(c2nc3ccccc3n2Cc2ccccc2F)CC1=O (configuration not stated),25.1µM,i,i,nt
Cc1c(C(=O)N(C)Cc2ccccc2)sc2nc(-c3ccc(F)cc3)cn12,22µM,i,?,nt
O=C(OCc1cn(Cc2c(F)cccc2F)nn1)N1CCCC1,nt,nt,i,nt
CN(CC(=O)Nc1ccccc1Cl)C(=O)c1cc2c(s1)CCCCC2,i,i,i,i
Cc1ccccc1S(=O)(=O)NC(=O)C1(C)CCN1C(=O)C1(c2ccc(Cl)cc2)CCC1 (configuration not stated),25µM,i,?,i
COc1cc2ncnc(N3CCN(C(=O)Nc4ccc(Oc5ccccc5)cc4)CC3)c2cc1OC,nt,nt,nt,i
O=[N+]([O-])c1ccc(-c2cc3ccccc3[nH]2)cc1,nt,nt,nt,i
O=[N+]([O-])c1ccccc1/C=N/n1c(C2CCCCC2)n[nH]c1=S,32µM,i,i,i
Cc1ccc(NC(=O)COC(=O)c2ccccc2OCC(=O)Nc2ccc(Br)cc2)c(Br)c1,nt,nt,nt,i
CCn1nc(C(=O)Nc2ccc(S(=O)(=O)Nc3nccs3)cc2)c2ccccc2c1=O,i,i,25µM,i
O=c1cc(CNc2cc(C(F)(F)F)cc(C(F)(F)F)c2)nc2sccn12,18µM,i,nt,i
CN(C)S(=O)(=O)Oc1ccsc1C(=O)Nc1cccc(Cl)c1,13µM,i,i,i
CCc1ccc(OC(C)C(=O)N2CCC(c3nc4ccccc4o3)CC2)cc1 (configuration not stated),?,i,i,nt
CCOc1ccc(NS(=O)(=O)c2ccc(NS(C)(=O)=O)cc2)cc1,i,i,i,i
O=C(C1CCC1)N1CCc2cc(S(=O)(=O)N3CCCC3)ccc21,nt,nt,i,nt
O=C(CN1C(=O)C2(OCCCO2)c2ccccc21)NCc1ccc2ccccc2c1,nt,nt,i,nt
CC1CN(C(=O)Nc2ccc3snnc3c2)c2ccccc21 (configuration not stated),16µM,i,i,i
CN(CC(=O)Nc1ccccc1)CC(=O)Nc1ccccc1Cl,i,i,i,i
SMILES,TDP-43 yeast inh,Abeta rescue,FUS yeast rescue,aSyn rescue
CCOc1ccccc1NC(=O)CN1C(=O)CC(c2ccco2)Sc2ccccc21 (configuration not stated),?,i,i,?
O=C(O)CN1C(=O)/C(=C\c2cccc(OCc3ccccc3F)c2)SC1=S,i,8.9µM,i,i
Cc1ccccc1Nc1nc(N)nc(CSc2nc3ccccc3s2)n1,20µM,i,nt,i
Cc1cc(=O)n(CC(=O)N2CCN(c3ccc(F)cc3)CC2)c2c1c(C)nn2C,11.2µM,i,i,nt
COc1ccccc1C(=O)Nc1cccc2cccnc12,3.16µM,i,i,i
COC(=O)[C@]12C[C@H](CC(=O)NCC34CC5CC(CC(C5)C3)C4)C(=O)N(Cc3cccc4ccccc34)C1=C[C@H](C(C)C)O[C@@H]2C1CC1,nt,nt,i,nt
